Test results from PubChem BioAssay AID1259341 (Broad Institute, 2017).
Active and inactive are the calls of the source.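 The calls were made as follows: active = activity change under -35% in any replicate well, with more than 20 beads read in that well; inactive = the rest.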

target: Caspase recruitment domain-containing protein 9 (Homo sapiens) + E3 ubiquitin-protein ligase TRIM62 (Homo sapiens) (UniProt Q9H257+Q9BVG3); experiment: CARD9/TRIM62 protein interaction inhibitors – cell lysate, HEK293FT lysates, Luminex bead ELISA, primary screen (AID 1259341); details: PE fluorescence, active compounds read low, concentration not given here;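 also: PE anti-Flag signal of Flag-CARD9 captured by myc-TRIM62 beads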
Sequence (Q9BVG3 whole entry, looked up, the tested form may be a part): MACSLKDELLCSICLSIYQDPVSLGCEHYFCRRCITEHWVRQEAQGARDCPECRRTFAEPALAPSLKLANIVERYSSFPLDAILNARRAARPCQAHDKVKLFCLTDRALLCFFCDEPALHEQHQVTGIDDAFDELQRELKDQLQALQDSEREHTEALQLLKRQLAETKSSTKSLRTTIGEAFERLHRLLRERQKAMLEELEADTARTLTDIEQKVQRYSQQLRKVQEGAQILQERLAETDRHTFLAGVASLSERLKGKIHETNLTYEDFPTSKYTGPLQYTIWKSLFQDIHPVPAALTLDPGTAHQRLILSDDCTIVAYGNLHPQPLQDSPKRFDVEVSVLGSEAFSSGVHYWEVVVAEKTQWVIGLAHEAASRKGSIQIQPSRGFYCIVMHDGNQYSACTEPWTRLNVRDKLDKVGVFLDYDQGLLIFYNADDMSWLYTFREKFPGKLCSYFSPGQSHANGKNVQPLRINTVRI
Sequence (Q9H257 whole entry, looked up, the tested form may be a part): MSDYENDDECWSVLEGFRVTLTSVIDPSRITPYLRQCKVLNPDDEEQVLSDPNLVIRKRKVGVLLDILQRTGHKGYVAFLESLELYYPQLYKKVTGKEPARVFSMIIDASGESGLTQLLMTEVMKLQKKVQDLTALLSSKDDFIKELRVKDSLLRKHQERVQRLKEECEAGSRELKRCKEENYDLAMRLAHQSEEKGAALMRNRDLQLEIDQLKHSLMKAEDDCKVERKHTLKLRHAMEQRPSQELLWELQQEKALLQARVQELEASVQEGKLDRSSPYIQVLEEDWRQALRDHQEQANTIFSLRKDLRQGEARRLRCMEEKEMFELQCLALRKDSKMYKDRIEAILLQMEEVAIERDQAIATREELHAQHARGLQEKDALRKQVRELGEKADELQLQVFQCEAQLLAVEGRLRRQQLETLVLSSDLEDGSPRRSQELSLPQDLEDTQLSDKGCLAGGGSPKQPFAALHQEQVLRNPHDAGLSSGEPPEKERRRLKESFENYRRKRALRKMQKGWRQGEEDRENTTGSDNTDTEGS

Activity change, negative = inhibition, inactive:
N#Cc1c(N)oc(-c2ccco2)c1-c1ccco1 -6.71%
CC(C)=CCC(C#N)(CC=C(C)C)C(=O)O 8.02%
O=C(Nc1nnc(-c2ccco2)s1)c1ccccc1 1.07%
O=C(Cc1cccs1)Nc1nnc(Cc2ccccc2)s1 10.6%
COc1ccc(S(=O)(=O)N2CCOCC2)cc1NC(=O)c1cccc(-n2cccc2)c1 -8.72%
O=C1c2ccccc2S(=O)(=O)N1Cc1cccc(S(=O)(=O)N2CCOCC2)c1 5.11%
O=C(CCn1cncn1)N1CCC(n2cc(-c3ccccn3)nn2)CC1 3.29%
COCC(=O)N1CCCC2(CCN(CCN3CCCC3)C2=O)C1 (stereo not given) -5.85%
O=C(COc1cccnc1[N+](=O)[O-])c1ccc(Cl)s1 -9.96%
COc1ccc(F)c(CN2C[C@H]3CC[C@@H]2CN(Cc2cscn2)C3)c1 -3.76%
O=C(CN1CCN(c2ccccc2O)CC1)NC(=O)NC1CCCC1 2.28%
OCc1ccc(O)c2ncccc12 -35%
Cc1ccc2c(c1)C(N1CCCC1=O)CC(c1ccco1)N2 (stereo not given) 5.12%
Cc1cc(C)c2c(N)c(C(=O)Nc3cccc4ccccc34)sc2n1 -1.34%
Cc1ccc(C)n1NC(=O)c1ccccc1O 1.19%
COc1cccc(NC(=O)CN(C)C(=O)c2cc3c(s2)CCC3)c1 -19.8%
O=C(COC(=O)c1ccc(S(=O)(=O)NCc2ccco2)cc1)Nc1ccc(Cl)cn1 -0.897%
O=C(O)CCc1ccc(-c2cccs2)n1NC(=O)c1ccco1 1.63%
O=C(Nc1ccc(OCC(=O)N2CCOCC2)cc1)c1cncc(Br)c1 -1.75%
CC1Cc2ccccc2N1CC(=O)NC(=O)NC(C)(C)C (stereo not given) 2.18%
O=[N+]([O-])c1ccc2cc[nH]c2c1 7.88%
Cc1ccc(-c2nc(C)sc2CC(=O)NCc2ccco2)cc1 -1.34%
O=C(COC(=O)c1ccccc1Oc1ccccc1)NCc1ccco1 3.86%
CCN1CCN(C(=O)c2cc(-c3ccco3)nc3ccccc23)CC1 4.84%
O=c1oc(-c2ccccc2)nc2sc3c(c12)CCC3 0.684%
Cn1cccc1CNCCCSc1ncccn1 1.41%
CC(=O)c1ccc(NC(=O)c2noc3c2CCC3)cc1 -2.31%
Cc1cccc(Nc2nc(C(=O)Nc3cc(F)ccc3F)nc3ccccc23)c1 1.63%
CN(Cc1ccco1)S(=O)(=O)c1nnc(NC(=O)c2ccccc2)s1 13.7%
CCCOc1ccc(CCC(=O)O)cc1 -3.23%
COc1ccc(N2Cc3cccc(C(=O)NC(C)CCc4ccco4)c3C2=O)cc1 (stereo not given) 0.962%
CC(=O)Nc1ccc2nc3c(=O)n(C)c(=O)n(C)c3nc2c1 3.76%
COc1cc(N)c(Cc2nccc3cc(OC)c(OC)cc23)cc1OC 1.93%
Cc1ccc(N2C(=O)c3ccccc3C2C(=O)c2ccc(O)cc2O)cc1 (stereo not given) 12.1%

Activity change, negative = inhibition, active:
C=CC(=O)N1CCCC2(CCN(CCN3CCCC3)C2=O)C1 (stereo not given) -70.2%
